IDE exosite FP: exo-site inhibitors of human IDE, primary screen, biochemical, fluorescence anisotropy, probe displacement. Insulin-degrading enzyme (Homo sapiens), P14735. purified IDE, FL-6b probe fluorescence polarization; hits give low values. z-score at 20 µM. 6.3% of 17,000 active;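 active means z-score of -3 or lower, meaning strong loss of probe binding signal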;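 further: His-tagged human IDE residues 42-1019 made in E. coli with 30 nM FL-6b probe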
Numbers stand for hits. This is one part of a sample in which hits are shown more often than they occur.

CCCNC(=O)N1C[C@@H]2[C@H](c3ccccc31)[C@H](CO)N2C(=O)CN1CCOCC1 was read as IDE exosite FP inactive.
Screening CCCNC(=O)N1CC(=O)N2[C@H](CO)[C@@H](c3ccc(-c4ccc(C)cc4)cc3)[C@@H]2C1 returned IDE exosite FP inactive.
`CCC(=O)N1CCCCN2[C@H](CO)[C@@H](c3ccc(C#CCOC)cc3)[C@H]2C1` gave IDE exosite FP inactive.
For O=C(c1ccncc1)N1CCCCN2[C@H](CO)[C@H](c3ccc(C#Cc4ccccn4)cc3)[C@@H]2C1 the results were IDE exosite FP inactive.
`CCCC(=O)Nc1ccc2c(c1)C(=O)N(C)C[C@H](OC)[C@@H](C)CN(C(=O)c1ccccn1)[C@@H](C)CO2` gave IDE exosite FP inactive.
`COc1cccc(-c2ccc([C@H]3[C@H](C#N)N(C(=O)Cc4ccccc4)[C@H]3CO)cc2)c1` gave IDE exosite FP -3.
Screening COc1ccccc1-c1ccc([C@@H]2[C@H](C#N)N[C@@H]2CO)cc1 returned IDE exosite FP -9.3.
Screening O=C(c1cnccn1)N1CC(=O)N2[C@@H](CO)[C@H](c3ccc(C4=CCCCC4)cc3)[C@@H]2C1 returned IDE exosite FP inactive.
Screening O=C(C[C@@H]1C[C@@H]2c3cc(NC(=O)C4CCOCC4)ccc3O[C@@H]2[C@H](CO)O1)NCCN1CCCCC1 returned IDE exosite FP inactive.
For C/C=C/c1ccc([C@@H]2[C@@H](CN(C)C(=O)CC)N(C(=O)NC(C)C)[C@H]2CO)cc1 the results were IDE exosite FP inactive.
For CCS(=O)(=O)N1CC(=O)N2[C@H](CO)[C@@H](c3ccc(-c4ccccc4)cc3)[C@H]2C1 the results were IDE exosite FP inactive.
For COc1ccc2c3c([nH]c2c1)[C@@H](CO)N(C(C)=O)CC31CCN(C(=O)c2ccc3c(c2)OCO3)CC1 the results were IDE exosite FP inactive.
For CO[C@H]1CN(C)C(=O)c2ccc(NC(C)=O)cc2OC[C@H](C)N(Cc2cccc(F)c2)C[C@@H]1C the results were IDE exosite FP inactive.
`C/C=C/c1ccc([C@@H]2[C@H]3CN(C(=O)Nc4ccc(F)cc4)CCCCN3[C@H]2CO)cc1` gave IDE exosite FP inactive.
For CN(C[C@@H]1[C@@H](c2ccccc2)[C@H](CO)N1Cc1ccccn1)S(C)(=O)=O the results were IDE exosite FP inactive.
Screening N#C[C@H]1N[C@H](CO)[C@@H]1c1ccc(-c2cccc(F)c2)cc1 returned IDE exosite FP inactive.
`O=C(c1cnccn1)N1CC(=O)N2[C@H](CO)[C@@H](c3ccc(-c4ccccc4)cc3)[C@@H]2C1` gave IDE exosite FP inactive.
For Cc1cccc(-c2ccc([C@H]3[C@H](CO)N4CCCCN(C(=O)c5ccc6c(c5)OCO6)C[C@@H]34)cc2)c1 the results were IDE exosite FP inactive.
`COc1cccc(-c2ccccc2[C@H]2[C@@H](C#N)N(C(=O)Cc3ccccc3)[C@@H]2CO)c1` gave IDE exosite FP inactive.
`COc1cccc(-c2ccc([C@H]3[C@@H](CO)N(C(=O)c4ccccn4)[C@H]3C#N)cc2)c1` gave IDE exosite FP -5.9.
`O=C(Nc1ccc(F)cc1)N1CC(=O)N2[C@H](C1)[C@H](c1ccc(-c3cccc(F)c3)cc1)[C@@H]2CO` gave IDE exosite FP inactive.
For O=C(c1cccc(F)c1)N1CC(=O)N2[C@H](C1)[C@H](c1ccc(-c3cccnc3)cc1)[C@@H]2CO the results were IDE exosite FP inactive.
`C[C@H]1CC=CC[C@@H](c2cccc(Cl)c2)NC(=O)[C@H](Cc2ccccc2)N(C)C(=O)c2ccccc2O1` (mixture of isomers) gave IDE exosite FP inactive.
O=C(c1cccnc1)N1CC(=O)N2[C@H](CO)[C@H](c3ccc(/C=C/c4ccccc4)cc3)[C@H]2C1 was read as IDE exosite FP -16.
`CCCC#Cc1ccc([C@@H]2[C@H](CO)N3C(=O)CN(C(=O)c4ccc(F)cc4)C[C@@H]23)cc1` gave IDE exosite FP inactive.
For O=C(C[C@H]1CC[C@@H]2[C@H](COC[C@H](O)CN2Cc2nccs2)O1)N1CCC(Cc2ccccc2)CC1 the results were IDE exosite FP inactive.
For O=C(c1cnccn1)N1CC(=O)N2[C@H](C1)[C@H](c1ccc(C#CC3CC3)cc1)[C@@H]2CO the results were IDE exosite FP inactive.
CC(C)(O)C#Cc1ccc([C@H]2[C@@H](CO)N3CCCCN(C(=O)c4cccnc4)C[C@@H]23)cc1 was read as IDE exosite FP inactive.
Cc1cccc(-c2ccc([C@H]3[C@H]4CN(C(=O)c5cnccn5)CC(=O)N4[C@H]3CO)cc2)c1 was read as IDE exosite FP -5.4.
For O=C(Nc1ccccc1F)N1CCCCN2[C@H](CO)[C@@H](c3ccc(/C=C/c4ccccc4)cc3)[C@H]2C1 the results were IDE exosite FP inactive.
`COc1ccccc1NC(=O)N1CC(=O)N2[C@H](CO)[C@@H](c3ccc(-c4cccc(C)c4)cc3)[C@@H]2C1` gave IDE exosite FP -9.44.
N#C[C@H]1[C@@H](c2ccccc2)[C@H](CO)N1S(=O)(=O)Cc1ccccc1 was read as IDE exosite FP inactive.
For O=C(c1cccnc1)N1CCCCN2[C@H](CO)[C@H](c3ccc(C#Cc4cccnc4)cc3)[C@@H]2C1 the results were IDE exosite FP -4.34.
For COc1ccc(S(=O)(=O)Nc2ccc3c(c2)OC[C@@H](C)N(Cc2cc(F)ccc2F)C[C@@H](C)[C@H](OC)CN(C)C3=O)cc1 the results were IDE exosite FP inactive.
Screening CS(=O)(=O)N1[C@@H](C#N)[C@@H](c2ccccc2-c2ccc(F)cc2)[C@@H]1CO returned IDE exosite FP inactive.
For C[C@@H]1CN([C@H](C)CO)C(=O)c2ccccc2-c2ccccc2CO[C@@H]1CN(C)C(=O)CCC(F)(F)F the results were IDE exosite FP inactive.
For COc1ccccc1NC(=O)N1C[C@@H](O)COC[C@@H]2O[C@H](CC(=O)NCCc3ccncc3)CC[C@H]21 the results were IDE exosite FP inactive.
For CN(C)C(=O)c1cccc(-c2ccc([C@H]3[C@@H](C#N)N(C(=O)C4CCC4)[C@@H]3CO)cc2)c1 the results were IDE exosite FP inactive.
CC(C)CC#Cc1ccc([C@@H]2[C@@H](CO)N3C(=O)CN(S(C)(=O)=O)C[C@H]23)cc1 was read as IDE exosite FP inactive.
COc1ccccc1-c1ccc([C@H]2[C@H](CO)N3CCCCN(C(=O)c4cccnc4)C[C@@H]23)cc1 was read as IDE exosite FP inactive.
For Cc1cccc(-c2ccc([C@H]3[C@@H](CO)N4CCCCN(S(=O)(=O)c5ccccc5F)C[C@@H]34)cc2)c1 the results were IDE exosite FP inactive.
For CCCC#Cc1ccc([C@@H]2[C@H]3CN(C(=O)c4ccncc4)CC(=O)N3[C@H]2CO)cc1 the results were IDE exosite FP inactive.
`COCC(=O)N1[C@H](C#N)[C@@H](c2ccc(C#Cc3ccccc3F)cc2)[C@H]1CO` gave IDE exosite FP -3.9.
COc1ccccc1C(=O)N1C[C@H]2[C@@H](c3ccccc31)[C@@H](CO)N2C(=O)Cc1ccccc1 was read as IDE exosite FP inactive.
COc1ccc(C#Cc2ccc([C@H]3[C@H](CO)N4C(=O)CN(C(=O)c5cccnc5)C[C@@H]34)cc2)cc1 was read as IDE exosite FP inactive.
For O=C(NC1CCCCC1)N1CC(=O)N2[C@@H](CO)[C@H](c3ccc(/C=C/c4ccccc4)cc3)[C@@H]2C1 the results were IDE exosite FP -7.36.
For O=C(NC1CCCC1)N1CCCCN2[C@H](C1)[C@@H](c1ccc(/C=C/c3ccccc3)cc1)[C@@H]2CO the results were IDE exosite FP -9.6.

From PubChem BioAssay
